Among the data in ChEMBL document CHEMBL1157539, “Thousands of chemical starting points for antimalarial lead identification” (Nature, 2010) are Inhibition values, retold here.

One may read the Inhibition as how much of the control response was suppressed.

This experiment has as its system HepG2. Briefly: GSK_TCMDC: Percent inhibition of human HepG2 cell line. Test compounds present at 10uM. Type of experiment: functional.
In the case of `Cc1ccc(NC(=O)c2ccc(CN3CCCN(Cc4cccc(O)c4)CC3)cc2)cc1.O=C(O)C(F)(F)F`, the Inhibition is reported as 39%.

`CN(C)CCn1cc(C(=O)c2cc(Cl)ccc2O)cc1-c1nc2ccccc2c(=O)[nH]1`: the Inhibition is 16%.

Take `COc1ccc2ncc(F)c(CCN3CCC(NCc4ccc5c(c4)CCO5)CC3)c2n1.Cl`: the Inhibition came out at 20%.

Molecule `O=C(O)C(=O)O.Oc1c(CN2CCC(Cc3ccccc3)CC2)cc(Cl)c2cccnc12` registered an Inhibition of 49%.

The molecule `CCCCCN1CCCCC(NS(=O)(=O)c2ccc(C(=O)Nc3cccc(C(F)(F)F)c3)cc2)C1.O=C(O)C(F)(F)F` (stereo not given) registered an Inhibition of 14%.

Molecule `O=C(Cn1c(SCc2cccc(F)c2F)cc(=O)c2ccccc21)N(CCc1c[nH]cn1)Cc1ccc(-c2ccc(C(F)(F)F)cc2)cc1` showed an Inhibition of 18%.

Turning to `CCCCCCN1CCC(CNCc2cccc([N+](=O)[O-])c2)CC1.O=C(O)C(F)(F)F`, the Inhibition was 16%.

The molecule `O=C(CSc1cccc[n+]1[O-])c1ccc(Cc2ncc(C(F)(F)F)cc2Cl)s1` gave an Inhibition of 13%.

`CCN1CCN(c2cc(C)c3cc(NC(=O)c4cccc(Cl)c4)ccc3n2)CC1` yielded an Inhibition of 4%.

As for `COc1ccc(CN(C)CC(O)COc2ccc(NC(=O)c3cccc4c(=O)c5cccc(OC)c5[nH]c34)cc2)cc1OC` (stereo not given), the Inhibition came out at 72%.

With `Cc1cc(=NN=Cc2ccccc2)c2cc(C(F)(F)F)ccc2[nH]1`, the Inhibition was found to be 30%.

For the molecule `COc1ccccc1N=C1SC(=Cc2cn(CC(=O)N3CCCc4ccccc43)c3ccccc23)C(=O)N1C1CCCCC1`, the Inhibition is reported as 10%.

As for `COc1ccc(-n2cc(CNCCCn3ccnc3)c(-c3cccc(F)c3)n2)cc1`, the Inhibition turned out to be 21%.

In the case of `O=C(N[C@@H](Cc1ccccc1)C(=O)NC1CCCCC1)c1ccc(O)c(-c2cccc(C(F)(F)F)c2)c1`, the Inhibition was 11%.

The molecule `CCOC(=O)NCCSC(C)(C)[C@H](NC(=O)[C@H](Cc1cc2ccccc2s1)[C@H](CC)N(O)C=O)C(=O)Nc1nccs1` returned an Inhibition of 11%.

`Nc1nc(N)c2nc(C3CC=CCC3)c(N)nc2n1` (stereo not given): the Inhibition is given as 67%.

As for `CC(=O)N1CCN(c2ccc(NC(=O)c3oc(-c4ccccc4)nc3C(F)(F)F)cn2)CC1`, the Inhibition came to 0%.

For `COc1ccc(CN2CCC(Oc3cccc(NC(=O)c4ccc(C(F)(F)F)cc4)c3)CC2)cc1.O=C(O)C(F)(F)F`, the Inhibition is 35%.

`O=C(NC1CCN(Cc2ccsc2)CC1)c1ccc(-c2cccc(C(F)(F)F)c2)s1.O=C(O)C(F)(F)F` registered an Inhibition of 48%.

In the case of `O=C(O)C(F)(F)F.O=S(=O)(NCCN1CCCC1)c1ccc(-c2cccc(CNCc3ccc(F)cc3)c2)cc1F`, the Inhibition is given as 43%.

With `CC(C)C[C@H](NC(=O)c1ccc(F)cc1)C(=O)N[C@H](/C=N/NC(=O)c1ccccc1)CCc1ccccc1`, the Inhibition is 1%.

With `COc1ccc2nccc(N/N=C/c3cccc([N+](=O)[O-])c3)c2c1`, the Inhibition is recorded as 4%.

`COc1ccc2ncc(C#N)c(CCN3CCC(NCc4ccc5c(c4)NC(=O)CO5)CC3)c2c1.Cl` had an Inhibition of 25%.

In turn, `CCC(C)(C)c1ccc(OCC(O)CN2CCCCC2)c(C(C)(C)CC)c1` (stereo not given) came in with an Inhibition of 14%.

As to `CCC1CCCCN1S(=O)(=O)c1ccc(NC(=O)c2cc(C)on2)cc1` (stereo not given), the Inhibition is 0%.

As to `Cc1ccc2nc(C)cc(N/N=C/c3ccc([N+](=O)[O-])cc3)c2c1`, the Inhibition is listed as 10%.

In the case of `C(=Cc1nc2ccccc2s1)c1ccc2c(c1)OCCO2.Cl`, the Inhibition stood at 13%.

`CN1CCN(C(C(=O)NCc2cc(Cl)cc(Cl)c2)c2ccc(Nc3cccc(C(F)(F)F)c3)cc2)CC1` (stereo not given): the Inhibition is 49%.

`O=C(O)C(F)(F)F.O=C1CCCN1CCCNCc1ccc(-c2ccc(-c3nc4cc(C(F)(F)F)ccc4[nH]3)cc2)cc1` registered an Inhibition of 10%.

Take `COc1cc(-c2nnc(SCC(=O)Nc3cc(C)on3)n2C)cc(OC)c1O`: the Inhibition stood at 2%.

As for `O=C1C[C@@H]([S+]([O-])Cc2nccs2)N1CCOCCCCCCc1ccc(Cl)cc1` (stereo not given in full), the Inhibition was determined as 0%.

With `CC(C)(C)c1nn(-c2ccccc2)c2[nH]c(=O)c(CNC3CCCC3)cc12`, the Inhibition was 7%.

Consider `O=C(Nc1ccc(Cn2ncc(N3CCCNCC3)c(Cl)c2=O)cc1)Nc1ccc(SC(F)(F)F)cc1.O=C(O)C(F)(F)F`, for which the Inhibition stood at 9%.

With `FC(F)(F)c1ccc2[nH]c(-c3ccc(-c4cccc(CNCCc5cccnc5)c4)s3)nc2c1.O=C(O)C(F)(F)F`, the Inhibition stood at 26%.

`CCC[C@@H]([C@@H](CC1CCCCC1)C(=O)N[C@H](C(=O)Nc1nccs1)C(C)(C)SCCNC(=O)OCC)N(O)C=O` had an Inhibition of 45%.

As to `CN1CCN(c2ccnc3ccc(NC(=O)Nc4ccc(Br)cc4)cc23)CC1`, the Inhibition turned out to be 12%.

The molecule `COc1cc2nc(N3CCC(CNC(=O)c4ccc(C(C)=O)cc4)CC3)nc(N)c2cc1OC.O=C(O)C(F)(F)F` came in with an Inhibition of 10%.

Molecule `CC(C)NCc1cccc(-c2cccc(NC(=O)c3cccc(C#N)c3)c2)c1.O=C(O)C(F)(F)F` registered an Inhibition of 12%.

In turn, `O=C(Nc1cccc(CN2CCCN(Cc3ccc(F)cc3)CC2)c1)c1ccc(Cl)c(Cl)c1.O=C(O)C(F)(F)F` returned an Inhibition of 27%.

`COc1cc(Cn2ccc3c4c(N)nc(N)nc4ccc32)cc(OC)c1OC` yielded an Inhibition of 66%.
